Measurements as given in PubChem BioAssay (NCI).
Compounds without any hit were thinned out: in the full panel of roughly 83,000, 20% have a hit.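 Interpretation: 100, growth as untreated; towards 0, rising growth inhibition; 0, no net growth; 0 to -100, cell death. Compounds scoring below 10 were considered active.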 The source made the active and inactive calls.

Experiments:
Experiment in all cases: NCI-60 one-dose screen, 48 h (100 = growth as untreated, 0 = no growth, -100 = all killed)
Settings in all cases: 10 µM unless noted
HCT-15 colon = tested on: HCT-15 colon
HT29 colon = tested on: HT29 colon
SNB-75 CNS = tested on: SNB-75 CNS
SNB-19 CNS = tested on: SNB-19 CNS
U251 CNS = tested on: U251 CNS
PC-3 prostate = tested on: PC-3 prostate
SK-MEL-5 melanoma = tested on: SK-MEL-5 melanoma
UACC-62 melanoma = tested on: UACC-62 melanoma
LOX IMVI melanoma = tested on: LOX IMVI melanoma
SK-MEL-28 melanoma = tested on: SK-MEL-28 melanoma

Measured: growth

O=C(Nc1ccc(Cl)cc1)Nc1nccs1
inactive: HCT-15 colon 33% | HT29 colon 10.7% | SNB-19 CNS 64.9% | U251 CNS 22.3% | PC-3 prostate 13.3% | SK-MEL-5 melanoma 31.2% | UACC-62 melanoma 50.3% | LOX IMVI melanoma 46.3% | SK-MEL-28 melanoma 50.5%
active: SNB-75 CNS 1.2%

C[C@]12CC[C@H]3[C@@H](C[C@@H]4SC(Nc5ccccc5)=N[C@@]45CC(O)CC[C@]35C)[C@@H]1CCC2O (stereo not given in full)
inactive: SNB-19 CNS 26.5% | PC-3 prostate 39.2% | SK-MEL-5 melanoma 34.5% | UACC-62 melanoma 39.8% | SK-MEL-28 melanoma 27.3%
active: HCT-15 colon -30.2% | HT29 colon -38.5% | SNB-75 CNS -5.43% | U251 CNS -30.1% | LOX IMVI melanoma -81.5%

[Cl][Hg][c]1cc(Br)cc(Br)c1
inactive: HCT-15 colon 38.2% | HT29 colon 46.4% | SNB-75 CNS 21.6% | SNB-19 CNS 17% | PC-3 prostate 50.3% | SK-MEL-5 melanoma 22.1% | UACC-62 melanoma 47% | SK-MEL-28 melanoma 59.5%
active: U251 CNS -55.9% | LOX IMVI melanoma 9.91%

CCOC(=O)c1c(C)n(Cc2ccccc2)c2cc(CN(C)C)c(O)cc12
inactive: HCT-15 colon 63.4% | HT29 colon 37% | SNB-75 CNS 50.5% | SNB-19 CNS 72.2% | U251 CNS 67.8% | PC-3 prostate 57.4% | SK-MEL-5 melanoma 82.5% | UACC-62 melanoma 58.4% | LOX IMVI melanoma 28.8% | SK-MEL-28 melanoma 80.2%

C/C(=C\c1cc(C(F)(F)F)nn1CCNC(=O)OC(C)(C)C)[C@@H]1C[C@@H]2O[C@]2(C)CCC[C@H](C)[C@H](O)[C@@H](C)C(=O)C(C)(C)[C@@H](O)CC(=O)O1
inactive: HCT-15 colon 39.5% | HT29 colon 23.6% | SNB-75 CNS 37.2% | SNB-19 CNS 65.4% | U251 CNS 61.4% | PC-3 prostate 32% | SK-MEL-5 melanoma 38.8% | UACC-62 melanoma 40.7% | LOX IMVI melanoma 55.9% | SK-MEL-28 melanoma 79.2%

COC(=O)[C@@H](C)C[C@H](Cc1ccccc1)NC(=O)c1csc([C@@H](C[C@H](C(C)C)N(C)C(=O)[C@@H](NC(=O)CN(C)C)C2CC2)OC(C)=O)n1
inactive: HCT-15 colon 14.6% | SNB-75 CNS 37.4% | SNB-19 CNS 41% | U251 CNS 12.7% | PC-3 prostate 25.9% | UACC-62 melanoma 63.8% | SK-MEL-28 melanoma 61.3%
active: HT29 colon -24.4% | SK-MEL-5 melanoma -47.6% | LOX IMVI melanoma 8.77%

CC(C)COC(C[N+](=O)[O-])C(Cl)(Cl)Cl (stereo not given)
inactive: HCT-15 colon 105% | HT29 colon 106% | SNB-75 CNS 90.4% | SNB-19 CNS 106% | U251 CNS 95.7% | PC-3 prostate 91% | SK-MEL-5 melanoma 112% | UACC-62 melanoma 101% | LOX IMVI melanoma 103% | SK-MEL-28 melanoma 99.4%

O=C(CCl)c1ccc([N+](=O)[O-])o1
active: HCT-15 colon -86.6% | HT29 colon -14.3% | U251 CNS 7.98% | PC-3 prostate -23.8% | LOX IMVI melanoma -81.8% | SK-MEL-28 melanoma -64.6%
inactive: SNB-75 CNS 51.3% | SNB-19 CNS 75.4% | SK-MEL-5 melanoma 62.8% | UACC-62 melanoma 33%

C#C[C@]1(OC(=O)CCCCCC)CC[C@H]2[C@@H]3CCC4=CC(=O)CC[C@@H]4[C@H]3CC[C@@]21C
active: HT29 colon 9.11% | LOX IMVI melanoma 8.13%
inactive: HCT-15 colon 39.9% | SNB-75 CNS 81.5% | SNB-19 CNS 53.7% | U251 CNS 50.9% | PC-3 prostate 32.7% | SK-MEL-5 melanoma 20.5% | UACC-62 melanoma 25.6% | SK-MEL-28 melanoma 43.3%

C[C@@H]1CCC2[C@@H](C)[C@H](OC(=O)CCC(=O)NCCNC(=O)Cc3cc(=O)oc4cc(N(C)C)ccc34)O[C@@H]3O[C@]4(C)CC[C@@H]1C23OO4 (stereo not given in full)
inactive: HT29 colon 26.4% | SNB-75 CNS 60.9% | SNB-19 CNS 65% | U251 CNS 34.4% | PC-3 prostate 19.1% | SK-MEL-5 melanoma 33.2% | UACC-62 melanoma 31.7% | SK-MEL-28 melanoma 57.5%
active: HCT-15 colon 7.81% | LOX IMVI melanoma -7.91%

COC(=O)[C@@H](C)C[C@H](Cc1ccccc1)NC(=O)c1csc([C@@H](C[C@H](C(C)C)N(C)C(=O)[C@H](C)NC(=O)[C@H]2CCCCN2C)OC(C)=O)n1
active: HT29 colon 9.42%
inactive: HCT-15 colon 45.4% | SNB-75 CNS 18.1% | SNB-19 CNS 27.7% | U251 CNS 10.8% | PC-3 prostate 19.6% | SK-MEL-5 melanoma 19.3% | UACC-62 melanoma 28.4% | LOX IMVI melanoma 39.8% | SK-MEL-28 melanoma 58.1%

CC(=O)OCC1O[C@@H]([S-])C(OC(C)=O)[C@H](OC(C)=O)[C@@H]1OC(C)=O.[Au+].c1ccc(CN2[CH-]N(Cc3ccccc3)C(c3ccccc3)=C2c2ccccc2)cc1
inactive: HT29 colon 50.3% | SNB-75 CNS 40.8% | SNB-19 CNS 36.8% | PC-3 prostate 39.4% | SK-MEL-5 melanoma 48.5%
active: HCT-15 colon -63% | U251 CNS -59.3% | UACC-62 melanoma 8.41% | LOX IMVI melanoma -65.7% | SK-MEL-28 melanoma -56.8%

COC[C@@H]1C[C@@]2(C)[C@@H](CC[C@@H]3[C@@H]2CC[C@@]2(C)[C@H]3CC[C@]2(C)O)CC1=O
inactive: HCT-15 colon 94.8% | HT29 colon 83.4% | SNB-75 CNS 90.4% | SNB-19 CNS 113% | U251 CNS 93.7% | PC-3 prostate 96.8% | SK-MEL-5 melanoma 106% | UACC-62 melanoma 100% | LOX IMVI melanoma 95.2% | SK-MEL-28 melanoma 96.4%

OCCNC(Cc1ccccc1)c1ccc2c(c1)OCO2 (stereo not given)
inactive: HCT-15 colon 100% | HT29 colon 73% | SNB-75 CNS 108% | SNB-19 CNS 106% | U251 CNS 92.9% | PC-3 prostate 73.1% | SK-MEL-5 melanoma 101% | UACC-62 melanoma 92.4% | LOX IMVI melanoma 93.5% | SK-MEL-28 melanoma 109%

Cc1cc(N(CCCl)CCCl)ccc1C=Nc1cccnc1
inactive: HCT-15 colon 84.4% | HT29 colon 91.6% | SNB-75 CNS 60.2% | SNB-19 CNS 81.2% | U251 CNS 76.1% | PC-3 prostate 63.1% | SK-MEL-5 melanoma 77.5% | UACC-62 melanoma 46.6% | LOX IMVI melanoma 71.6% | SK-MEL-28 melanoma 97.5%

CC(=O)O[C@H](C[C@H](C(C)C)N(C)C(=O)[C@@H](NC(=O)[C@H]1CCCCN1C)C(C)C)c1nc(C(=O)N[C@@H](Cc2ccccc2)C[C@H](C)C(=O)O)c(C)s1
active: HT29 colon 3.99% | U251 CNS 8.94% | SK-MEL-5 melanoma -33.1%
inactive: HCT-15 colon 16.5% | SNB-75 CNS 49.6% | SNB-19 CNS 38.5% | PC-3 prostate 21.3% | UACC-62 melanoma 48.1% | LOX IMVI melanoma 26.6% | SK-MEL-28 melanoma 62.7%

Cc1c(C)c([N+](=O)[O-])c(C)c(C)c1[N+](=O)[O-]
inactive: HCT-15 colon 100% | HT29 colon 100% | SNB-75 CNS 113% | SNB-19 CNS 103% | U251 CNS 99.2% | PC-3 prostate 105% | SK-MEL-5 melanoma 107% | UACC-62 melanoma 102% | LOX IMVI melanoma 106% | SK-MEL-28 melanoma 108%

CC1[C@H](C)OC(=O)CC(O)CC(O)CC(O)CCC(O)C(O)C[C@]2(O)CC(O)C(C(=O)O)C(CC(OC3O[C@H](C)[C@@H](O)[C@H](N)[C@@H]3O)/C=C/C=C/C=C/C=C/CC/C=C/C=C/[C@H](C)[C@H]1O)O2 (stereo not given in full)
inactive: HCT-15 colon 109% | HT29 colon 107% | SNB-75 CNS 103% | SNB-19 CNS 109% | U251 CNS 92.4% | PC-3 prostate 98.7% | SK-MEL-5 melanoma 97.2% | UACC-62 melanoma 109% | LOX IMVI melanoma 89.7% | SK-MEL-28 melanoma 110%

CCCCCN(CCCCC)CC(O)c1cc(Cl)ccc1OC (stereo not given)
inactive: HCT-15 colon 31.3% | HT29 colon 11.8% | SNB-75 CNS 84.8% | SNB-19 CNS 56.7% | U251 CNS 38.3% | PC-3 prostate 24.5% | SK-MEL-5 melanoma 37.7% | UACC-62 melanoma 62.3% | LOX IMVI melanoma 14.5% | SK-MEL-28 melanoma 51.7%

COC(C(=O)[C@@H](O)[C@@H](C)O)[C@@H]1Cc2cc3cc(O[C@H]4C[C@@H](O[C@H]5C[C@@H](O)[C@H](O)C(C)O5)[C@H](O)C(C)O4)c(C)c(O)c3c(O)c2C(=O)[C@H]1O[C@H]1C[C@@H](O[C@H]2C[C@@H](O[C@H]3C[C@@H](O)[C@@H](O)C(C)O3)[C@@H](O)C(C)O2)[C@H](O)C(C)O1 (stereo not given in full)
inactive: HCT-15 colon 47.7% | SNB-19 CNS 11.7% | PC-3 prostate 21.6%
active: HT29 colon -11.9% | SNB-75 CNS -31.8% | U251 CNS 1.11% | SK-MEL-5 melanoma -49.2% | UACC-62 melanoma -52.2% | LOX IMVI melanoma -10.6% | SK-MEL-28 melanoma -9.88%

C[C@]12C[C@@H](CO)[C@H](O)C[C@@H]1CC[C@@H]1[C@@H]2CC[C@]2(C)[C@@H](O)CC[C@@H]12
inactive: HCT-15 colon 105% | HT29 colon 84% | SNB-75 CNS 107% | SNB-19 CNS 108% | U251 CNS 96.1% | PC-3 prostate 95.1% | SK-MEL-5 melanoma 103% | UACC-62 melanoma 106% | LOX IMVI melanoma 93.8% | SK-MEL-28 melanoma 105%

CN1CC(CNC(=O)OCc2ccccc2)CC2c3cccc4c3c(cn4C)CC21 (stereo not given)
inactive: SNB-75 CNS 20.6% | SNB-19 CNS 57.8% | U251 CNS 13.6% | PC-3 prostate 40%
active: HCT-15 colon 8.29% | HT29 colon 5.34% | SK-MEL-5 melanoma -97.8% | UACC-62 melanoma 5.67% | LOX IMVI melanoma -37.4% | SK-MEL-28 melanoma -41.1%
